ClpP mod = qHTS Assay for Activators of ClpP; ATP-dependent Clp protease proteolytic subunit (Bacillus subtilis (strain 168)), P80244; purified B. subtilis ClpP, FRET peptide cleavage, 20 min; Potency, µM (top dose mostly 57.5 µM), inactives show at the top dose activity change, negative = active; actives 1.9% (n = 340,000); AID 651965, 2013; active = well fitted falling curve with a large enough effect; inconclusive = small, poorly fitted or top-dose-only effect; inactive = no such curve, though single readings can be large or run the other way; also: the source files actives as falling curves though it sought activators and does not explain the sign; nearly all actives have a fitted effect of over 65% in size
Target sequence (P80244 whole entry, looked up): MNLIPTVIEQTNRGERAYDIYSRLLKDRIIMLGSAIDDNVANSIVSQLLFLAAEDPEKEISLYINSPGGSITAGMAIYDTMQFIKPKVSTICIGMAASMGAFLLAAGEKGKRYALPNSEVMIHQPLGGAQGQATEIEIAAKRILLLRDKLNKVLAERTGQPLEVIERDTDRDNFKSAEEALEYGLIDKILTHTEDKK
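FRET quenching reversal measured ClpP activation: 10 microg/mL B. subtilis ClpP at pH 8 with the FRET-FV decapeptide, read at 430 nm after 320 nm excitation. The 20-min minus 0-min signal was scaled between DMSO/no-enzyme wells and ADEP (5.8 microM final).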
DT40 TDP1 no CPT = qHTS for Inhibitors of human tyrosyl-DNA phosphodiesterase 1 (TDP1): qHTS in cells in absence of CPT. Potency, µM (doses to about 46.2 µM), inactives show top-dose activity change, negative = growth inhibition, actives largely listed as inhibitors. AID 686978, 2013. DT40 Tdp1-/- hTDP1 cells, no CPT, ATP luminescence, 48 h. actives 15% (n = 420,000); also: % is scaled to controls: 0 for no effect and ±100 for the full control effect; nearly all actives have a fitted effect of over 55% in size
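No-CPT arm: Tdp1-/-;hTDP1 DT40 cells (400/well) plus compounds, incubated ≥48 hr at 37 °C. Readout CellTiter-Glo luminescence.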
TDP1 block = inhibitors of human tyrosyl-DNA phosphodiesterase TDP1; Q9NUW8; recombinant TDP1, AlphaScreen DNA substrate cleavage; Potency, µM (doses to about 130 µM), for inactives: at the top dose activity change, negative = inhibition, usual class: inhibitors; actives 0.28% (n = 350,000); also: % is scaled to controls: 0 for no effect and ±100 for the full control effect; nearly all actives have a fitted effect of over 40% in size
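Steps: enzyme plus compound, 15 min RT; add biotin/phosphotyrosine-FITC oligonucleotide (15 nM final), react 5 min; add donor/acceptor beads (10 ug/ml final), 10 min; read AlphaScreen. Tdp1 at 1 nM final.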
TDP1 cell CPT = DT40-hTDP1 cell growth loss with CPT. chicken DT40 Tdp1-/-;hTDP1 cells + 20 nM CPT, ATP luminescence, 48 h. Potency, µM (titrated, usually from 46.2 µM), without a hit: top-dose activity change, negative = growth inhibition, usual class: inhibitors. actives 12% (n = 420,000). AID 686979; also: % is scaled to controls: 0 for no effect and ±100 for the full control effect; nearly all actives have a fitted effect of over 55% in size
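Cell growth measured by CellTiter-Glo luminescence after a minimum 48 h, 37 C compound exposure with 20 nM CPT in Tdp1-knockout DT40 cells stably expressing hTDP1, seeded 400/well; qHTS titration format.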
* hit, by the source's call. In the library only some 17% were active in any assay of this set; here they are far more common. Unless noted, calls follow the shape of the dose curve; as a rule, active = well fitted curve in the direction sought with a large enough effect; inconclusive = small, poorly fitted or top-dose-only effect, or another doubt; inactive = no such curve, though single readings can be large; an effect the other way counts as inactive or inconclusive. Potency is read from the fitted curve at half-maximal effect.

What do the screens show for `COc1cc(OC)c(NC(=O)c2cc3c(s2)-c2ccc(Cl)cc2SC3)cc1Cl`?
ClpP mod: -2%; DT40 TDP1 no CPT: -14%; TDP1 block: 0%; TDP1 cell CPT: 0%

How did O=C(CCCN1C(=O)C(c2ccccc2)Oc2cccnc21)Nc1ccc(Br)cc1F (centres undefined) do in these assays?
ClpP mod: -10%; DT40 TDP1 no CPT: 21µM*; TDP1 block: 5%; TDP1 cell CPT: 18µM*

Results for CCN1C(=O)C(O)(c2c[nH]c3ccccc23)c2cc(Br)ccc21 (centres undefined) ?
ClpP mod: -1%; DT40 TDP1 no CPT: inconclusive; TDP1 block: 5%; TDP1 cell CPT: -10%

What do the screens show for `O=c1c(-c2cccc(F)c2)nc2cncnc2n1-c1ccccc1`?
DT40 TDP1 no CPT: 0%; TDP1 cell CPT: 1%

Results for C=CCNC(=O)c1c2c(nc3ccccc13)-c1ccccc1CC2 ?
ClpP mod: 32µM*; DT40 TDP1 no CPT: -24%; TDP1 block: 4%; TDP1 cell CPT: -21%

Results for CCCCn1ccnc1C(=O)c1cc(S(=O)(=O)N2CCOCC2)ccc1C ?
ClpP mod: 2%; DT40 TDP1 no CPT: 10µM*; TDP1 block: 6%; TDP1 cell CPT: 12µM*

What do the screens show for `O=C1/C(=C/c2ccccc2F)SC(=S)N1CCC(=O)N1CCCCC1CCO` (centres undefined)?
DT40 TDP1 no CPT: 15µM*; TDP1 block: 8%; TDP1 cell CPT: inconclusive

How did CCc1noc(C)c1C(=O)OC(C)C(=O)c1c(C)[nH]c2ccccc12 (centres undefined) do in these assays?
ClpP mod: -1%; DT40 TDP1 no CPT: inconclusive; TDP1 block: 0%; TDP1 cell CPT: 16µM*

How did Cc1ccc(N(CC(=O)N2CCN(c3cccc(C)c3C)CC2)S(=O)(=O)c2c(C)nn(C)c2C)cc1 do in these assays?
ClpP mod: -4%; DT40 TDP1 no CPT: 9.2µM*; TDP1 block: 7%; TDP1 cell CPT: 8.2µM*

Results for CC(C)NC(=O)CSc1nc(N)c(NC(=O)c2ccccc2F)c(=O)[nH]1 ?
ClpP mod: 0%; DT40 TDP1 no CPT: 0%; TDP1 block: -3%; TDP1 cell CPT: 5%

Results for CCOc1cc(CN2CCN(S(=O)(=O)c3ccc(C)cc3)CC2)ccc1OC ?
ClpP mod: -1%; DT40 TDP1 no CPT: 16µM*; TDP1 cell CPT: inconclusive

How did COc1ccc(Cn2ccnc2SCC(=O)Nc2ccc(F)cc2F)cc1 do in these assays?
ClpP mod: 0%; DT40 TDP1 no CPT: 23µM*; TDP1 cell CPT: inconclusive

How did Clc1ccc2nc(-c3cccc(SC4CCCCC4)c3)c(NCc3ccccc3)n2c1 do in these assays?
ClpP mod: inconclusive; DT40 TDP1 no CPT: inconclusive; TDP1 block: 0%; TDP1 cell CPT: 16µM*

How did Cc1ccc([N+](=O)[O-])cc1NC(=O)c1ccoc1C do in these assays?
ClpP mod: inconclusive; DT40 TDP1 no CPT: -24%; TDP1 block: 5%; TDP1 cell CPT: inconclusive

How did O=c1[nH]c(NC2CCN(S(=O)(=O)c3ccccc3C(F)(F)F)CC2)nc2c1CCCC2 do in these assays?
ClpP mod: -8%; DT40 TDP1 no CPT: 7.3µM*; TDP1 block: 9%; TDP1 cell CPT: 6.5µM*

What do the screens show for `CCN(CC)C(=O)c1ccc2nc(-c3ccccc3)c(-c3ccccc3)nc2c1`?
ClpP mod: 25µM*; DT40 TDP1 no CPT: 21µM*; TDP1 block: 0%; TDP1 cell CPT: inconclusive

How did COc1ccc(C(=O)Nc2ncc3c(n2)CC(C)CC3=O)cc1 (centres undefined) do in these assays?
DT40 TDP1 no CPT: -7%; TDP1 block: 0%; TDP1 cell CPT: 4%

What do the screens show for `Cc1ccc2c(C)c(C(=O)N(Cc3ccncc3)CC3CCCO3)oc2c1C` (centres undefined)?
ClpP mod: -13%; DT40 TDP1 no CPT: 21µM*; TDP1 block: 1%; TDP1 cell CPT: 26µM*

How did O=C(C/C=N\OCc1ccc(Cl)cc1Cl)Nc1ccccc1 do in these assays?
DT40 TDP1 no CPT: -12%; TDP1 block: -10%; TDP1 cell CPT: 16%

What do the screens show for `Cc1cc(NC(=O)Nc2cccc(Cl)c2)no1`?
ClpP mod: 1%; DT40 TDP1 no CPT: inconclusive; TDP1 cell CPT: -21%

How did COc1ccc(C=CC(=O)c2c(OC)cc(OC)c(OC)c2O)cc1 do in these assays?
ClpP mod: 0%; DT40 TDP1 no CPT: inconclusive; TDP1 cell CPT: inconclusive

Results for O=C(NCCSc1ccccc1)c1ccccc1 ?
ClpP mod: -2%; DT40 TDP1 no CPT: -3%; TDP1 block: 5%; TDP1 cell CPT: -8%

Results for O=C(C1CCC(Cn2c(=O)c3sccc3n(Cc3cccc(F)c3)c2=O)CC1)N1CCCCC1 (centres undefined) ?
ClpP mod: -4%; DT40 TDP1 no CPT: 5.8µM*; TDP1 block: 8%; TDP1 cell CPT: inconclusive

What do the screens show for `COc1ccc(C2=NN(CN3C(=O)C(=O)c4ccccc43)C(c3ccc(Br)cc3)C2)cc1` (centres undefined)?
ClpP mod: -3%; DT40 TDP1 no CPT: 6.5µM*; TDP1 block: 6%; TDP1 cell CPT: 16µM*

What do the screens show for `O=C(c1ccc2oc(CCc3ccccc3)nc2c1)N1CC[C@H](O)C1`?
ClpP mod: -1%; DT40 TDP1 no CPT: 3%; TDP1 block: 1%; TDP1 cell CPT: -2%

How did COc1ccc(N(CC(=O)N2CCc3ccccc3C2)S(=O)(=O)c2ccccc2)cc1 do in these assays?
ClpP mod: 0%; DT40 TDP1 no CPT: 18µM*; TDP1 block: 3%; TDP1 cell CPT: 18µM*

How did COc1ccc(CC(N)c2csc(Nc3ccc(C(=O)c4ccccc4)cc3)n2)cc1 (centres undefined) do in these assays?
ClpP mod: -5%; DT40 TDP1 no CPT: 9.2µM*; TDP1 cell CPT: 12µM*

Results for Cc1c(C(=O)NCc2ccccc2Cl)cccc1-n1cnc2cccnc21 ?
ClpP mod: 0%; DT40 TDP1 no CPT: 23µM*; TDP1 block: 6%; TDP1 cell CPT: 18µM*

Results for COc1ccccc1-c1noc(CCCC(=O)Nc2cc(C)ccc2C)n1 ?
ClpP mod: 1%; DT40 TDP1 no CPT: inconclusive; TDP1 block: 6%; TDP1 cell CPT: inconclusive

Results for CC(C)NC(=O)c1cc2cc([N+](=O)[O-])ccc2s1 ?
ClpP mod: 1%; DT40 TDP1 no CPT: 15µM*; TDP1 block: -5%; TDP1 cell CPT: inconclusive

Source: PubChem BioAssay
